“And” between values parts separate entries of the source, which are not always exact repeats. Equal values may be shown once. Results filed as inconclusive are left out. The source made the active and inactive calls. Unless noted, calls follow the shape of the dose curve; as a rule, active = well fitted curve in the direction sought with a large enough effect in the repeat runs; inconclusive = weak or mixed curves; inactive = no such curve, though single readings can be large; an effect the other way counts as inactive or inconclusive.
Legend:
[1] = qHTS assay to identify small molecule agonists of the hypoxia (HIF-1) signaling pathway (AID 1224846; active = well fitted activation curve with a large enough effect in the signal ratio in the repeat runs, not every such curve was filed as active; the % refers to the signal ratio; also: % is scaled to controls: 0 for no effect and ±100 for the full control effect)
Method in brief: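 Hypoxia-pathway activation was scored as increased beta-lactamase from an HRE-controlled reporter in ME-180 cells; plated at 2,000 cells per well with 0.5% dialyzed FBS, they were exposed 17 hrs to compounds and then given CCF4-AM.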

[2] = qHTS RealTime-Glo MT Cell Viability Assay in HepG2 cells - 24 hour (AID 1224867); also: nearly all actives have a fitted effect of over 50% in size; also: potency is read from the fitted curve at half-maximal effect
Method in brief: (§1)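 HepG2 suspension premixed with RealTime-Glo reagents is plated at 600 cells per well and left 5 h at 37 C/5% CO2. Compounds in DMSO then go in, and bioluminescence reflecting viable cell number is recorded over 40 h.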

[3] = qHTS RealTime-Glo MT Cell Viability Assay in HEK293 cells - 32 hour (AID 1224868); also: nearly all actives have a fitted effect of over 50% in size; also: potency is read from the fitted curve at half-maximal effect
Method in brief: (§2)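 Reads taken at 0, 8, 16, 24, 32 and 40 h from the same wells. HEK293 cells (600/well) carried RealTime-Glo reagents from seeding, with compound added after a 5 h settle at 37 C.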

[4] = A CellTox Green Cytotoxicity Assay to monitor cytotoxicity in HEK293 cells - 0 hour (AID 1224869); also: % is scaled to controls: 0 for no effect and ±100 for the full control effect; nearly all actives have a fitted effect of over 50% in size
Method in brief: (§3)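 Seeding of HEK293 cells together with cytotoxicity dye preceded a 5 h incubation at 37 C/5% CO2. Test compounds in DMSO were then added and fluorescence monitored across 40 h.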

[5] = qHTS RealTime-Glo MT Cell Viability Assay in HepG2 cells - 40 hour (AID 1224870); also: nearly all actives have a fitted effect of over 50% in size; also: potency is read from the fitted curve at half-maximal effect
Method in brief: (§4)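 HepG2 cells (600/well) mixed with RealTime-Glo MT reagent, settled 5 h at 37 C/5% CO2 before compound addition. Nonlytic NanoLuc luminescence from viable-cell prosubstrate reduction read repeatedly during 40 h treatment at 37 C.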

[6] = A CellTox Green Cytotoxicity Assay to monitor cytotoxicity in HEK293 cells - 40 hour (AID 1224871); also: nearly all actives have a fitted effect of over 45% in size; also: potency is read from the fitted curve at half-maximal effect
Method in brief: as §3

[7] = qHTS RealTime-Glo MT Cell Viability Assay in HEK293 cells - 16 hour (AID 1224872); also: nearly all actives have a fitted effect of over 50% in size; also: potency is read from the fitted curve at half-maximal effect
Method in brief: as §2

[8] = qHTS RealTime-Glo MT Cell Viability Assay in HepG2 cells - 8 hour (AID 1224873); also: nearly all actives have a fitted effect of over 55% in size; also: potency is read from the fitted curve at half-maximal effect
Method in brief: as §4

[9] = qHTS RealTime-Glo MT Cell Viability Assay in HEK293 cells - 40 hour (AID 1224874); details: RealTime-Glo luminescence; max response: hits give low values; also: nearly all actives have a fitted effect of over 50% in size; also: potency is read from the fitted curve at half-maximal effect; as to max response: % is scaled to controls: 0 for no effect and ±100 for the full control effect
Method in brief: (§5)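 Tox21 screen in HEK293 using RealTime-Glo MT chemistry, with cells and reagent co-dispensed. Luminescence proportional to viable cell number was captured at intervals during 40 h compound exposure at 37 C.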

[10] = A CellTox Green Cytotoxicity Assay to monitor cytotoxicity in HEK293 cells - 24 hour (AID 1224875); also: nearly all actives have a fitted effect of over 45% in size; also: potency is read from the fitted curve at half-maximal effect; as to activity change: % is scaled to controls: 0 for no effect and ±100 for the full control effect
Method in brief: as §3

[11] = A CellTox Green Cytotoxicity Assay to monitor cytotoxicity in HepG2 cells - 16 hour (AID 1224876); also: nearly all actives have a fitted effect of over 45% in size; also: potency is read from the fitted curve at half-maximal effect
Method in brief: (§6)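 Nonlytic assay: viable cells exclude the dye, so fluorescence scales with cell death. HepG2 at 600 cells/well, compounds added after 5 h, signal read across 40 h.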

[12] = qHTS RealTime-Glo MT Cell Viability Assay in HepG2 cells - 32 hour (AID 1224877); also: nearly all actives have a fitted effect of over 55% in size; also: potency is read from the fitted curve at half-maximal effect
Method in brief: as §1

[13] = A CellTox Green Cytotoxicity Assay to monitor cytotoxicity in HepG2 cells - 24 hour (AID 1224878); also: nearly all actives have a fitted effect of over 45% in size; also: potency is read from the fitted curve at half-maximal effect; as to Cytotoxicity: % is scaled to controls: 0 for no effect and ±100 for the full control effect
Method in brief: as §6

[14] = A CellTox Green Cytotoxicity Assay to monitor cytotoxicity in HepG2 cells - 40 hour (AID 1224879); also: nearly all actives have a fitted effect of over 40% in size; also: potency is read from the fitted curve at half-maximal effect
Method in brief: as §6

[15] = qHTS RealTime-Glo MT Cell Viability Assay in HEK293 cells - 0 hour (AID 1224880)
Method in brief: as §5

[16] = qHTS assay to identify small molecule agonists of H2AX - cell viability counter screen (AID 1224847; calls by dose curve; also: potency is read from the fitted curve at half-maximal effect; nearly all actives have a fitted effect of over 30% in size)
Method in brief: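 Quantitative HTS viability measurement: CHO-K1 wild-type cells in serum (10% FBS) medium, short 3 hr drug exposure at 37C with 0.76% DMSO, CellTiter-Glo luminescent detection.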

[17] = qHTS assay to identify small molecule agonists of the estrogen related receptor (ERR) signaling pathway from Tox21 library (AID 1224849; calls by dose curve; also: % is scaled to controls: 0 for no effect and ±100 for the full control effect; nearly all actives have a fitted effect of over 15% in size); details: ERR reporter cell line, ONE-Glo luciferase, 18 h
Method in brief: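 Six hours post-seeding at 37 C/5% CO2, ERR cells receive DMSO-solubilised compounds; after 18 h at 37 C, ONE-Glo reagent is applied and luminescence recorded.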

[18] = A CellTox Green Cytotoxicity Assay to monitor cytotoxicity in HEK293 cells - 32 hour (AID 1224881); also: nearly all actives have a fitted effect of over 40% in size; also: potency is read from the fitted curve at half-maximal effect
Method in brief: as §3

[19] = qHTS assay to identify small molecule agonists of H2AX (AID 1224845; active = well fitted activation curve with a large enough effect in the signal ratio in the repeat runs, not every such curve was filed as active; the % refers to the signal ratio; also: potency is read from the fitted curve at half-maximal effect)
Method in brief: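 Wild-type CHO-K1 cells, plated overnight, exposed 3hr at 37C to 15 concentrations (0.76% DMSO final). Lysed, then HTRF anti-pH2AX (S139) cryptate and anti-H2AX-d2 antibodies, 24 hr room temperature; 665/620 nm emission read.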

[20] = qHTS assay to identify small molecule antagonists of the estrogen related receptor (ERR) signaling pathway from Tox21 library (AID 1224848); also: nearly all actives have a fitted effect of over 50% in size; also: potency is read from the fitted curve at half-maximal effect
Method in brief: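 Luminescent reporter read-out (ONE-Glo) from NTP's ERR cell line after 18 h treatment at 37 C with DMSO-dissolved Tox21 compounds; cells pre-plated 6 h beforehand at 2,000 per well.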

[21] = at 92.4 µM (top of the series) unless noted

C=CC(=C)CCC=C(C)C
inactive: outcome [1] | Potency [2] | Potency [3] | Potency [4] | Potency [5] | Potency [6] | Potency [7] | Potency [8] | max response [9] 8.59% | Potency [10] | Potency [11] | Potency [12] | Potency [13] | Potency [14] | Potency [15]

Cc1ccc(N)cc1O
inactive: outcome [1] | Potency [2] | Potency [4] | Potency [5] | Potency [6] | Potency [8] | Potency [12] | Potency [15]
active: Potency [16] 101 µM

O[C@@H](c1cc(C(F)(F)F)nc2c(C(F)(F)F)cccc12)[C@H]1CCCCN1
active: Potency [2] 16.9 µM | Potency [3] 8.49 µM | Potency [6] 23.9 µM | Potency [7] 7.56 µM | Potency [8] 23.9 µM | Potency [9] 8.49 µM | Potency [10] 26.8 µM | Potency [11] 23.9 µM | Potency [12] 13.4 µM | Potency [13] 21.3 µM | Potency [18] 23.9 µM
inactive: outcome [1] | activity change, positive = activation [17, 21] -63.8% [at 42.5 µM] | Potency [4]

CCO[Si](CCCSSSSCCC[Si](OCC)(OCC)OCC)(OCC)OCC
inactive: Potency [19] | Potency [2] | Potency [3] | Potency [4] | Potency [5] | Potency [7] | Potency [8] | max response [9] -16.8% | Potency [11] | Potency [12] | Potency [13] | Potency [14] | Potency [15]

NC(=O)C(=O)N/N=C/c1ccc([N+](=O)[O-])o1
inactive: outcome [1] | Potency [2] | Potency [3] | Potency [4] | Potency [5] | Potency [6] | Potency [7] | Potency [8] | max response [9] 5.32% | Potency [10] | Potency [11] | Potency [12] | Potency [13] | Potency [15] | Potency [18]

O=C(c1ccccc1)c1cc(Cl)ccc1O
inactive: outcome [1] | Potency [20] | activity change, positive = activation [17, 21] -10.3% | Potency [2] | Potency [4] | Potency [8] | Potency [11] | Potency [12] | Potency [13] | Potency [14]

Oc1ccc(-c2ccc(O)cc2)cc1
inactive: outcome [1] | activity change, positive = activation [17, 21] -24.2% | Potency [2] | Potency [4] | Potency [5] | Potency [6] | Potency [8] | Potency [11] | Potency [12] | Potency [13] | Potency [15] | Potency [18]

CC1=C(/C=C/C(C)=C/C=C/C(C)=C\C=O)C(C)(C)CCC1
inactive: outcome [1] | Potency [2] | Potency [4] | Potency [5] | Potency [8] | Potency [11] | Potency [12] | Potency [13] | Potency [15]
active: Potency [3] 46.4 µM | Potency [9] 46.4 µM

O=C1NCCN1CCN1CCC(c2cn(-c3ccc(F)cc3)c3ccc(Cl)cc23)CC1
active: Potency [16] 49.2 µM | Potency [20] 13.3 µM | Potency [2] 23.9 µM | Potency [3] 21.3 µM | Potency [5] 26.8 µM | Potency [6] 23.9 µM | Potency [7] 23.9 µM | Potency [9] 12 µM | Potency [11] 26.8 µM | Potency [12] 26.8 µM | Potency [13] 26.8 µM | Potency [14] 26.8 µM | Potency [18] 23.9 µM
inactive: outcome [1] | activity change, positive = activation [17, 21] -56.2% [at 42.5 µM] | Potency [4] | Potency [15]

COCC(=O)O[C@]1(CCN(C)CCCc2nc3ccccc3[nH]2)CCc2cc(F)ccc2[C@@H]1C(C)C
inactive: Potency [4] | Potency [15]
active: Potency [19] 49.2 µM | Potency [2] 13.4 µM | Potency [3] 6.74 µM | Potency [5] 10.7 µM | Potency [6] 19 µM | Potency [7] 5.35 µM | Potency [8] 21.3 µM | Potency [9] 6.74 µM | Potency [11] 19 µM | Potency [12] 13.4 µM | Potency [13] 13.4 µM | Potency [18] 21.3 µM

CCCCN(CCCC)CCC(O)c1cc2c(Cl)cc(Cl)cc2c2cc(C(F)(F)F)ccc12 (configuration not stated)
inactive: Potency [19] | Potency [3] | Potency [4] | Potency [6] | Potency [7] | Potency [8] | max response [9] -17.9% | Potency [10] | Potency [11] | Potency [15] | Potency [18]
active: Potency [14] 23.9 µM

CCOC(=O)N1CCC(=C2c3ccc(Cl)cc3CCc3cccnc32)CC1
inactive: activity change, positive = activation ([17]; at 42.5 µM (top of the series)) -46% | activity change, positive = activation ([17]; at 92.4 µM (top of the series)) -60.8% | Potency [4] | Potency [10] | Potency [11] | Potency [12] | Potency [15] | Potency [18]
active: Potency [16] 61.9 µM | Potency [20] 30.6 µM and 26.6 µM | Potency [3] 15.5 µM and 16.9 µM | Potency [6] 43.6 µM | Potency [7] 21.9 µM and 8.49 µM | Potency [9] 19.5 µM and 16.9 µM

CSc1ccc2c(c1)N(CCC1CCCCN1C)c1ccccc1S2 (configuration not stated)
inactive: activity change, positive = activation ([17]; at 42.5 µM (top of the series)) -67.5% | activity change, positive = activation ([17]; at 92.4 µM (top of the series)) -73.9% | Potency [4]
active: Potency [16] 50.3 µM and 55.2 µM | Potency [20] 27.2 µM | Potency [2] 48.8 µM and 23.9 µM | Potency [6] 30.8 µM | Potency [7] 17.3 µM | Potency [8] 54.7 µM and 23.9 µM | Potency [9] 15.4 µM | Potency [10] 24.4 µM | Potency [11] 54.7 µM and 26.8 µM | Potency [12] 43.5 µM and 26.8 µM | Potency [13] 38.7 µM and 23.9 µM | Potency [14] 34.5 µM and 23.9 µM | Potency [18] 30.8 µM

Reference: PubChem BioAssay (Tox21)
